Test results reported in PubChem BioAssay AID1645883 (National Center for Advancing Translational Sciences (NCATS), 2021).
Out of some 16,000 compounds screened, about 160 (1%) were called active. Another 8% or so got no clear call; they are omitted. For the sample, actives were picked, then their nearest neighbours and some compounds at random. Unmarked numbers belong to inactive results. Calls follow the shape of the dose curve; as a rule, active = well fitted activation curve with a large enough effect; inconclusive = small, poorly fitted or top-dose-only effect; inactive = no such curve, though single readings can be large or run the other way.
% is scaled to controls: 0 for no effect and ±100 for the full control effect; potency is read from the fitted curve at half-maximal effect.
Also: nearly all actives have a fitted effect of over 70% in size.

These molecules were tested against Rap guanine nucleotide exchange factor 3 (Homo sapiens) (UniProt O95398) (assay: Validation qHTS for agonist of cAMP-regulated guanine nucleotide exchange factor 3 (EPAC1)). Conditions: EPAC1 Rap1b BODIPY-GDP exchange, fluorescence; max response: hits give high values, percent of cAMP control response.
Rap guanine nucleotide exchange factor 3 (Homo sapiens), sequence (O95398 whole entry, looked up): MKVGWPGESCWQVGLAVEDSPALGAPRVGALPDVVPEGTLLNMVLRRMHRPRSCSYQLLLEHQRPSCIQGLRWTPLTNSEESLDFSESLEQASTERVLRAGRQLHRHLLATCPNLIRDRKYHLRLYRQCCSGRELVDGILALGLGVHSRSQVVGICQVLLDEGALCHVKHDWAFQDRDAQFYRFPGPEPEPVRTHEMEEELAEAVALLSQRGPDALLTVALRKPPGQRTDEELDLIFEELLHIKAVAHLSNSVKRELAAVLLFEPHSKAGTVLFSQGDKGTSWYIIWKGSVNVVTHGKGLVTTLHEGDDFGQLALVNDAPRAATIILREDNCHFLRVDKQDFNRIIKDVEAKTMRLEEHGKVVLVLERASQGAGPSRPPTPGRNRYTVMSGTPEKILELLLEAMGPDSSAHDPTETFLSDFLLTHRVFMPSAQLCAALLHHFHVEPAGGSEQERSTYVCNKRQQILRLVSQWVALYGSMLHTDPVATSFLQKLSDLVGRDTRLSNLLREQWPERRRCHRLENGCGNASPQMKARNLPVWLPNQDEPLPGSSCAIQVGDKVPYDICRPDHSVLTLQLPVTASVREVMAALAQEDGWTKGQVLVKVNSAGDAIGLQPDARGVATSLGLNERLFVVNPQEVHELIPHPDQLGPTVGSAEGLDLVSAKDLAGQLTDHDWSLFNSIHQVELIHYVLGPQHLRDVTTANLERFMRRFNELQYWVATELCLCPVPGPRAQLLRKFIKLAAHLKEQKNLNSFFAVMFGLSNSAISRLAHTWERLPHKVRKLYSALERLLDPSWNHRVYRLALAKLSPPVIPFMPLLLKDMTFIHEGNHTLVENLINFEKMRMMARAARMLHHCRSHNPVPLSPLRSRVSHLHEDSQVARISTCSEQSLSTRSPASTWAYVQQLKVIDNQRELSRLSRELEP
Text: Assay Provider (PI): Xiaodong Cheng Ph.D.
The University of Texas Medical Branch, […], TX
In multi-cellular eukaryotic organisms, the effects of cAMP are transduced by two ubiquitously-expressed intracellular cAMP receptors, the classic protein kinase A/cAMP-dependent protein kinase (PKA/cAPK) and the more recently discovered exchange protein directly activated by cAMP/cAMP-regulated guanine nucleotide exchange factor (EPAC/cAMP-GEF). Both PKA and EPAC are ubiquitously expressed in all tissues, and an increase in intracellular cAMP levels will lead to the activation of both PKA and EPAC. Therefore, careful dissections of the individual role and relative contribution of EPAC and PKA within the overall cAMP signaling in various model systems are critical for further elucidating the mechanism of cAMP signaling. To date no EPAC-specific antagonists and agonist, as well as isoform-specific agonists have been reported, and developing EPAC-specific pharmacological probes to determine the physiological functions that EPAC play in the overall cAMP-mediated signaling remains a major challenge within the research field. Furthermore, identified regulators of EPAC may lead to new mechanism-based therapeutic strategies specifically targeting the EPAC / cAMP-signaling components as EPAC has been implicated to play important roles in major human pathological conditions such as diabetes, heart disease, and cancer.
This qHTS will be used to screen the Molecular Libraries Small Molecule Repository (MLSMR) as a concentration-titration series using the NCGC unique quantitative screening (qHTS) platform to find activators for EPAC1. In addition, this assay will also be used as a counterscreen for the EPAC2 qHTS. This fluorescent based assay is developed and validated for EPAC1 that measures exchange using EPAC effector Rap1 complex with BODIPY-GDP, a GDP analog with a tethered fluorophores. Activators are identified by monitoring the change in fluorescence signal as the exchanged free BODIPY-GDP has a reduced fluorescence compared to Rap1-bound BODIPY-GDP. Increase in signal (activation) is the desired outcome for the EPAC1 agonist while no activity in this assay is desired for the EPAC2 agonist counterscreen.
[1] de Rooij, J., Zwartkruis, F. J., Verheijen, M. H., Cool, R. H., Nijman, S. M., Wittinghofer, A., and Bos, J.L. (1998) Nature 396, 474-477.
Briefly, three uL of reagents (100 nM EPAC1, 250 nM RAP1B-BODIPY-GDP, 50 uM GDP) were dispensed into a 1536-well Greiner black solid-bottom medium binding assay plate. Controls and test compounds (23 nL) were transferred to the plate via a Kalypsys pin tool equipped with a 1536-pin array. The plates were centrifuged at 1,000 rpm for 15 seconds followed by 5 minute incubation at room temperature. The assay plates were read at 5 minute intervals for 30 minutes in the ViewLux plate reader using 480nm excitation and 540nm emission filters. The results were normalized to the agonist positive control of 6.5 mM cAMP.
O=c1c(-c2cccs2)nc2cnc(Oc3ccccc3)nc2n1-c1ccccc1 was tested, and the max response was 26.8%. Molecule C=O has a max response of -10.7%. Molecule COc1ccccc1-c1cc(NCc2cccs2)ncn1 has a max response of -0.282%. Molecule COc1cc2[nH]c(C)c(CCN3CCN(c4ccccc4)CC3)c2cc1OC has a max response of 5.71%. Cc1noc(C)c1-c1nccc(N2CCOCC2)n1 was tested, and the max response was 5.18%. CC(=O)Nc1ccc(SC[C@H](Cc2ccccc2)N2CC[C@@H](C)CCC2=O)cc1 gave a max response of -7.47%. CC1(C)[C@H](O[C@H]2O[C@H](C(=O)O)[C@@H](O)[C@H](O)[C@H]2O[C@@H]2O[C@H](C(=O)O)[C@@H](O)[C@H](O)[C@H]2O)CC[C@@]2(C)[C@H]1CC[C@]1(C)[C@H]2C(=O)C=C2[C@H]3C[C@@](C)(C(=O)O)CC[C@]3(C)CC[C@]21C showed a max response of 5.45%. For CCC1CN(CCNC(=O)c2ccsc2)Cc2cc(OC)ccc2O1 (centres undefined), the max response was 4.39%. For COc1ccc(C(=O)N2CCC3(CC2)CCN(c2ccccn2)CC3)cc1, the max response was -52.8%. COc1ccc(/C=C2\NC(=O)[C@@H]3Cc4ccccc4CN3C2=O)cc1 was tested, and the max response was 5.8%. For COCCNc1ncnc2ccc(-c3cccnc3)cc12, the max response was -29.2%. CN(Cc1ccco1)c1ncncc1-c1ccoc1 was tested, and the max response was 15.3%. For Cn1cccc1C(=O)N1CCC2(CC1)CN(c1cccc(-c3ccccc3)c1)C2, the Potency was 112 µM (active). Work on Cn1cc(-c2nc3cncnc3n(-c3ccccc3)c2=O)c2ccccc21 yielded a max response of -219%. Work on COCC(=O)N1CCC2(CCCN(c3ccccc3)C2)CC1 yielded a max response of -14.6%. Molecule COC(=O)c1ccccc1-c1cc(C)cc2c1OC(CNC(=O)C1CCOC1)C2 (centres undefined) has a max response of 15.3%. Work on CN1CCN(c2ncncc2-c2ccc(C(=O)N(C)C)cc2)CC1 yielded a max response of -22%. In the case of O=C(O)C1CCN(c2ncnc3ccc(-c4ccccc4C(F)(F)F)cc23)CC1, the max response was -7.12%. With N#Cc1ccc[n+](CC(=O)c2ccc(F)cc2)c1 the max response was 3.1%. Molecule CCC1CN(CCNC(=O)c2cccc(C)n2)Cc2cc(OC)ccc2O1 (centres undefined) has a max response of 8.26%. Work on CCOC(=O)Cc1cccc(-c2cc(CCCCCCc3ccc(O[C@H]4O[C@H](COC(C)=O)[C@@H](OC(C)=O)[C@H](OC(C)=O)[C@@H]4OC(C)=O)c(-c4cccc(CC(=O)OCC)c4)c3)ccc2O[C@H]2O[C@H](COC(C)=O)[C@@H](OC(C)=O)[C@H](OC(C)=O)[C@@H]2OC(C)=O)c1 yielded a max response of -9.09%. Work on COc1cc(=O)n2c(c1C(=O)N(C)Cc1nonc1C)CCN(C(=O)c1ccc(C)cc1C)CC2 yielded a max response of -17.4%. CC(=O)OCC(=O)[C@@]1(O)CCC2C3CCC4=CC(=O)CC[C@@]4(C)[C@]3(F)C(O)C[C@]21C (some centres undefined) was tested, and the max response was -5.21%. CC(=O)OC[C@H]1O[C@@H](O[C@H]2[C@H](O)[C@@H](OC(=O)c3ccccc3C(=O)O)[C@H](O)O[C@@H]2COC(C)=O)[C@H](O)[C@@H](OC(=O)c2ccccc2C(=O)O)[C@@H]1O was tested, and the max response was -29.6%.
